Inhibition data for twelve compounds are collected here from ChEMBL document CHEMBL3433997, “St. Jude Leishmania screening dataset” (2016).

A word on the inhibition: it is the change of the read-out against control, counted positive when it falls.

Holding throughout (type): functional
Experiment [1] concerns the target Solute carrier family 2, facilitated glucose transporter member 1 (Homo sapiens) (UniProt P11166). Kind of experiment: ST_JUDE_LEISH: Cytotoxicity at 2uM final concentration against transgenic Leishmania Mexicana promastigotes LmGLUT1 that are glucose transport deficient and complemented with the human glucose transporter GLUT1. Activity is measured by DNA content using SYBR green in vitro.

The target of experiment [2] is Hexose transporter 1 (Plasmodium falciparum) (UniProt O97467). Kind of experiment: ST_JUDE_LEISH: Cytotoxicity at 2uM final concentration against transgenic Leishmania Mexicana promastigotes LmPfHT that are glucose transport deficient and complemented with the Plasmodium falciparum hexose transporter. Activity is measured by DNA content using SYBR green in vitro.
Experiment [3] concerns the target Glucose transporter (Leishmania mexicana) (UniProt O61059). Kind of experiment: ST_JUDE_LEISH: Cytotoxicity at 2uM final concentration against transgenic Leishmania Mexicana promastigotes LmGT2 that are glucose transport deficient and complemented with the L. Mexicana glucose transporter 2. Activity is measured by DNA content using SYBR green in vitro.

Solute carrier family 2, facilitated glucose transporter member 1 (Homo sapiens), sequence (P11166 whole entry): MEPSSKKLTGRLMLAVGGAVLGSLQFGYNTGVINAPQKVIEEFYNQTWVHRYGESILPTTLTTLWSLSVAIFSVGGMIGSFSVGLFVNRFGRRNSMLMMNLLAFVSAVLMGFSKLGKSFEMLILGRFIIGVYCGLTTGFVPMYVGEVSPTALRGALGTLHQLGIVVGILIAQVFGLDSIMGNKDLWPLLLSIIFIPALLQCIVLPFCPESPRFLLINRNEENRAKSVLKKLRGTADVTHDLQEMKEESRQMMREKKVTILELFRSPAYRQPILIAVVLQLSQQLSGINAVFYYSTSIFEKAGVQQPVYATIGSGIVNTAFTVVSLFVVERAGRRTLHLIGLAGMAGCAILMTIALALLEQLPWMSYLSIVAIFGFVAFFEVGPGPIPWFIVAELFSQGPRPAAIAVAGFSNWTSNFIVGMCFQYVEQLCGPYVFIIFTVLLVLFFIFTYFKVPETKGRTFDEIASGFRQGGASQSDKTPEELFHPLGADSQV

Regarding `Cc1cc(F)ccc1Nc1nc(N(C)c2ccccc2)c2cc(OCCN(C)C)ccc2n1`, the values for the inhibition in experiment [1], in experiment [2] and in experiment [3] were 7.87%, 6.84% and 2.04%, respectively.
Turning to `CCCOc1cc(OCCC)cc(-c2ccc(C(=O)Nc3ccc4ccc(C)nc4c3)c(=O)[nH]2)c1`, the inhibition in experiment [1] was 1.35%; in experiment [2], 0.78%; in experiment [3] it was 3.33%.
The matching figures for `Oc1cccc(-c2nc(-c3ccccc3)c(-c3ccc(Oc4ccc(-c5[nH]c(-c6cccc(O)c6)nc5-c5ccccc5)cc4)cc3)[nH]2)c1`: 1.24%, 2.89% and 1.33%.
Consider `O=C(NCCNc1noc(-c2sccc2Br)n1)c1ccc(Cl)cc1`, for which the inhibition in experiment [1] is -1.4%; in experiment [2], 3.34%; in experiment [3], -0.91%.
In the same order, the values of `CCc1n[nH]c(C(=O)NC2CCN(CC3(c4ccc(OC)cc4)CCCCC3)CC2)c1C` are 3.43%, 2.97% and 1.81%.
In the same order, the values of `CCCCCN(C(=O)Nc1cc(C(F)(F)F)cc(C(F)(F)F)c1)C(C)c1nc2ccccc2c(=O)n1CC` (stereo unspecified) are -0.28%, 1.02% and 6.73%.
In the case of `Cc1ccc2c(N/N=C/c3cccc([N+](=O)[O-])c3)cc(C)nc2c1`, the inhibition in experiment [1] turned out to be 8.19%; in experiment [2], 4.7%; in experiment [3], 3.94%.
With `Cc1ccc2c(c1C)NC(=O)C21NN=C(c2ccccc2)S1` (stereo unspecified), the inhibition in experiment [1] was -1.86%; in experiment [2], -1.15%; in experiment [3] it was -2.33%.
Take `c1ccc2c(NCCCCCCNc3ccnc4ccccc34)ccnc2c1`: the inhibition is -2.25% in experiment [1], -0.51% in experiment [2] and -2.32% in experiment [3].
In the same order, the values of `CC(C)(C)c1ccc(CN2CCC(NC(=O)c3ccc(-c4cccc(Cl)c4)s3)CC2)cc1` are 11.2%, 8.67% and 7.09%.
The matching figures for `C=C(F)c1sc(CNCCCNc2nc3ccccc3[nH]2)c(C)c1Br`: 57.5%, 73.8% and 68.7%.
In the case of `CC(=O)Nc1ccc(C(=O)Nc2ccc(-c3cccc(-c4nc5cc(C(F)(F)F)ccc5[nH]4)c3)cc2)cn1`, the inhibition in experiment [1] was -0.12%; in experiment [2], 0.25%; in experiment [3] it was -0.11%.
